Many of the other results were omitted from the sample, so hits are more common in it than they were.
KDM5B inhibitor = inhibitors of human KDM5B histone demethylase; KDM5B demethylase, FDH-coupled NADH fluorescence (FDH is formaldehyde dehydrogenase); Q9UGL1; Potency, µM (top dose mostly 57.7 µM), usual class: inhibitors; actives 2.6% (n = 220,000); active means well fitted inhibition curve with a large enough effect; further: 0% is about no effect; nearly all actives have a fitted effect of over 70% in size
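qHTS format, multiple compound concentrations. Buffer 50 mM HEPES pH 7.5/0.01% Tween-20; 200 nM KDM5BΔAP final; 10 min compound preincubation; substrate-mix levels 12.5 µM peptide, 25 µM α-KG, 0.25 mM NAD⁺; 30 min RT; ΔRFU.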
Starred values were filed as active, the others as inactive. Potency means the concentration at half of the fitted maximal effect.

For Cn1nc(C2CCCN(C(=O)c3cccnc3)C2)n(-c2ccccc2)c1=O (stereo not drawn) the results were KDM5B inhibitor inactive.
`COc1cccc(-n2cc(CN(C)c3ncncn3)cn2)c1` gave KDM5B inhibitor inactive.
For Cc1cccc(C)c1OCC(=O)Nc1ccc2oc(C(F)(F)F)nc2c1 the results were KDM5B inhibitor inactive.
Screening CN1C(=O)c2cccn2CC1CNC(=O)c1cccn1C (stereo not drawn) returned KDM5B inhibitor inactive.
Screening COc1ccc(-c2[nH]nc3ncc(-c4ccc([S+](C)(=O)[O-])cc4)nc23)cc1F returned KDM5B inhibitor inactive.
`O=C1NC2(CCN(Cc3cccnc3)CC2)Oc2ccccc21` gave KDM5B inhibitor inactive.
For NCc1ccccc1-c1ccc(OC(F)(F)F)cc1 the results were KDM5B inhibitor inactive.
For CN1/C(=C\C(=O)CN2CCN(C/C=C/c3ccccc3)CC2)C(C)(C)c2ccccc21 the results were KDM5B inhibitor inactive.
For CC(C)(C)OC(=O)NC(CN)c1ccccc1Cl (stereo not drawn) the results were KDM5B inhibitor inactive.
`O=C(Cc1cccc(F)c1)NCc1nnc2cc(-c3nc(C4CC4)no3)ccn12` gave KDM5B inhibitor 28.2µM*.
Screening N#Cc1ccc2nc(CO[C@H]3CN(Cc4ccccc4F)C[C@H]3F)[nH]c2c1 returned KDM5B inhibitor inactive.
Screening CSc1ccc(N2CC(C(=O)N(C)Cc3cnn(Cc4ccccc4)c3)CC2=O)cc1 (stereo not drawn) returned KDM5B inhibitor inactive.
For CCOc1ccc(CN2C[C@@H](COC)[C@H](C(=O)N(C)C)C2)cc1 the results were KDM5B inhibitor inactive.
CC(C(=O)N1CCN(Cc2ccccc2)CC1)n1nc(C(=O)O)c2ccccc2c1=O (stereo not drawn) was read as KDM5B inhibitor inactive.
For COc1ccccc1-c1ccnc(N[C@H]2CO[C@H]3[C@@H]2OC[C@@H]3NS(C)(=O)=O)n1 the results were KDM5B inhibitor 35.5µM*.
`CC(C)NC(=O)c1ccc(CC2CCN(C)CC2)cc1` gave KDM5B inhibitor inactive.
Screening CCOC(=O)c1ccc(NC(=O)CS(=O)(=O)Cc2nc(-c3ccccc3C)oc2C)cc1 returned KDM5B inhibitor inactive.
Screening N#CC1CCN(C(=O)c2nc3sccn3c2Br)CC1 returned KDM5B inhibitor inactive.
For CC(OC(=O)c1ccc(C(N)=O)cc1)C(=O)NC(C)c1ccccc1 (stereo not drawn) the results were KDM5B inhibitor inactive.
Screening COC(=O)COc1c(Br)cc(/C=C2/NC(=O)NC2=O)cc1Br returned KDM5B inhibitor inactive.
Screening CC(C)CCN1CCC(N2CCN(S(=O)(=O)C(C)C)CC2)C1=O (stereo not drawn) returned KDM5B inhibitor inactive.
`COc1cc(NC(=O)c2cc3c(=O)[nH]c(C)cn3n2)cc(OC)c1OC` gave KDM5B inhibitor inactive.
COc1ccc(-c2ccnc3nc(C(C)C)nn23)cc1OC was read as KDM5B inhibitor 28.2µM*.
Screening COC[C@@H]1CN(c2ncccn2)C[C@H]1C(=O)N(C)Cc1ccco1 returned KDM5B inhibitor 17.8µM*.
Screening CCOCC(=O)N1CCC(Nc2cccn3ncnc23)CC1 returned KDM5B inhibitor 15.8µM*.
`Cn1cc(-c2cnc3[nH]cc(CC(=O)NCc4ccc5c(c4)OCO5)c3c2)cn1` gave KDM5B inhibitor inactive.
For Cc1cc(F)ccc1-c1[nH]nc2ncc(-c3ccc([S+](C)(=O)[O-])cc3)nc12 the results were KDM5B inhibitor 35.5µM*.
`Cc1ccc2nc(CO[C@H]3CN(c4ccc(C#N)cn4)C[C@H]3F)[nH]c2c1` gave KDM5B inhibitor 17.8µM*.
For NC(=O)Cc1c[nH]c2ncc(-c3cccc(F)c3)cc12 the results were KDM5B inhibitor 31.6µM*.
COCCn1c(C)nnc1-c1cc(-c2cccc(OC(F)(F)F)c2)ccn1 was read as KDM5B inhibitor inactive.
`CCOc1ccc(C(=O)NC2CCN(c3cc(-c4ccc(OC)cc4)[nH]n3)C2)cc1OCC` (stereo not drawn) gave KDM5B inhibitor inactive.
Screening COCCCNC(=O)c1cc(-c2ccc(C)c(C)c2)nc2ccccc12 returned KDM5B inhibitor inactive.
CC(=O)Nc1cccc(C(=O)NC2CCCC(C)C2C)c1 (stereo not drawn) was read as KDM5B inhibitor inactive.
Cc1noc(-c2ccccc2Cl)c1C(=O)NCc1ccccc1Cl was read as KDM5B inhibitor inactive.
Screening OCC1(Cc2ccc(F)cc2F)CCCN(c2cnc3ccccc3n2)C1 (stereo not drawn) returned KDM5B inhibitor 28.2µM*.
For CCn1ncc(N2CCC(NC(=O)Cc3ccc(OC)cc3)CC2)cc1=O the results were KDM5B inhibitor inactive.
For COc1ccccc1-c1nc2nccc(-c3ccc4c(c3)OCCCO4)n2n1 the results were KDM5B inhibitor 14.1µM*.
`CC(C)NC(=O)c1cc(-c2ccc([S+](C)(=O)[O-])cc2)c2cccn2n1` gave KDM5B inhibitor inactive.
Screening COc1ccc(CNC(=O)Cn2nc3n(c2=O)CCCC3)cc1 returned KDM5B inhibitor inactive.
`CC(=O)c1cccc(NS(=O)(=O)c2ccc3c(c2)CC(C)N3C(C)=O)c1` (stereo not drawn) gave KDM5B inhibitor inactive.
Screening COc1ccc2cc(C(=O)N3CCN(c4cccc(C)c4)CC3)c(C)nc2c1 returned KDM5B inhibitor inactive.
For N#CC1CCN(C(=O)c2c[nH]c3ncccc23)CC1 the results were KDM5B inhibitor inactive.
For CC(=O)Nc1cc(F)ccc1-c1csc(NC(=O)C2CCCC2)n1 the results were KDM5B inhibitor inactive.
CCOc1nccnc1NC1CCN(C(=O)c2ccnn2CC)CC1 was read as KDM5B inhibitor 28.2µM*.
For CCC(=O)N1CCN(c2nc3c(s2)CC(C(=O)NCc2cccs2)CC3)CC1 (stereo not drawn) the results were KDM5B inhibitor inactive.
`O=C(Nc1cccc(F)c1)c1ccc2c(c1)OCCO2` gave KDM5B inhibitor inactive.
COc1cc(F)ccc1-c1ccnc2nc(CCc3ccccc3)nn12 was read as KDM5B inhibitor 25.1µM*.
COCCCNC(=O)CC1CC2CCC1C2 (stereo not drawn) was read as KDM5B inhibitor inactive.
`O=C(OCc1ccccc1[N+](=O)[O-])c1cnc2ccccc2c1C(F)(F)F` gave KDM5B inhibitor inactive.
`COc1ccc(NC(=O)C2(C)COCc3cnc(Nc4ccccc4)nc32)cn1` (stereo not drawn) gave KDM5B inhibitor inactive.
For CCOc1ccc(C=O)cc1-c1ccccc1 the results were KDM5B inhibitor inactive.
Screening CCn1c(C)cc2c(c1=O)C(c1ccc(Br)cc1)C(C#N)=C(N)O2 (stereo not drawn) returned KDM5B inhibitor inactive.
CC1(C(=O)NCCc2ccccc2)CCCCC(=O)N1 (stereo not drawn) was read as KDM5B inhibitor inactive.
Screening O=C(c1cccc(Oc2ccccc2)c1)N1CC[C@@]2(O)CCNC[C@H]2C1 returned KDM5B inhibitor inactive.
Screening Cc1cccc2sc(N3CCN(C(=O)c4ccco4)CC3)nc12 returned KDM5B inhibitor inactive.
`Cc1ccc2nc(C)c(C(=O)N3CCCc4ccccc43)cc2c1` gave KDM5B inhibitor inactive.
For CCOc1cccc(C(=O)NCc2nc(-c3cccs3)no2)c1 the results were KDM5B inhibitor inactive.

From PubChem BioAssay
